An excerpt weighted towards active compounds, which were near 2.1% of everything screened.
PAX8 reporter: lowers PAX8-driven luciferase in RMG-I cells; RMG-I TPO-luciferase reporter, SteadyGlo, 24 h; inhibition, % at 12.6 µM; 360,000 tested, 1.2% active; AID 652154;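 active = mean replicate inhibition at least 60% with every replicate also reaching 60%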;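 also: luciferase light reporting Pax8 driven TPO promoter activity; plate controls were median of neutral control wells for no effect and mitoxantrone controls for full effect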
TRPM1 prom inh: MITF TRPM1 promoter inhibition in SK-MEL-5 cells; SK-MEL-5 TRPM1 promoter luciferase, 24 h; inhibition, % at 12.5 µM; 330,000 tested, 0.83% active; AID 488899;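 active = mean inhibition across replicates of 60% or more, whatever share of single replicates reaches that level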
EBV LMP1 NFkB: reduces LMP1-driven NF-kappaB luciferase signal. 350,000 tested, 0.69% active. inhibition, % at 12.5 µM. LMP1-induced NF-kappaB luciferase reporter cells, luminescence. AID 504558; in the data active = inhibition above about 41%;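 also: 0% = neutral control wells and 100% = reference inhibitor control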
aSyn UTR inh: MLPCN primary screen, SNCA 5' untranslated region. alpha-synuclein 5'UTR reporter, inhibitor activity. inhibition, % (tested at 7.5 µM). 300,000 tested, 0.82% active; in the data active = inhibition above about 60%;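 also: H4 neuroglioblastoma cells stably carrying SNCA 5'UTR luciferase fusion; 0% = DMSO wells and 100% = positive control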
Shn3 inh set2: Schnurri-3 reporter inhibition in Clone20 osteoblasts; Clone20 osteoblast Shn3 3'UTR firefly luciferase, 24 h; inhibition, % at 12.5 µM; 360,000 tested, 0.52% active; AID 588674;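 active = mean inhibition of at least 75% with every replicate also reaching 75%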;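 also: 0% = median of neutral control wells and 100% = pilot-screen positive control compound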
The depositor's hits bear a star.

Results for COc1cc(/C=C/c2ccc3cccc(O)c3n2)cc(OC)c1OC ?
PAX8 reporter: -7; TRPM1 prom inh: 78*; EBV LMP1 NFkB: -4; aSyn UTR inh: -24; Shn3 inh set2: -10

How did Cc1noc(C)c1S(=O)(=O)Nc1ccc2c(c1)C(=O)N([C@H](C)CO)C[C@@H](C)[C@H](CN(C)Cc1ccc(Cl)c(Cl)c1)OCCCC[C@@H](C)O2 do in these assays?
PAX8 reporter: 75*

Results for CCON1C(=O)C2(CCCCC2)C(=O)C12C=CCCC2 (stereo not drawn) ?
PAX8 reporter: -2; TRPM1 prom inh: 1; EBV LMP1 NFkB: 85*; Shn3 inh set2: -15

How did Cc1cc(NC2=CC(=O)C(=O)c3ccccc32)no1 do in these assays?
PAX8 reporter: -21; TRPM1 prom inh: 84*; EBV LMP1 NFkB: -10; Shn3 inh set2: -5

How did CCCN(CC(=O)Nc1ccccc1C)C(=O)c1ccc(C)c(S(=O)(=O)N2CCCCC2)c1 do in these assays?
PAX8 reporter: 18; TRPM1 prom inh: 1; EBV LMP1 NFkB: -4; aSyn UTR inh: -6; Shn3 inh set2: -4

How did Cc1cccc(NC(=O)c2onc3c2CCCC3)n1 do in these assays?
PAX8 reporter: 31; TRPM1 prom inh: 32; EBV LMP1 NFkB: 31; aSyn UTR inh: 86*; Shn3 inh set2: 3

What do the screens show for `COc1ccc(OC)c(-c2nnc3n2N=C(c2ccc(OC)c(OCC4CC4)c2)CS3)c1`?
TRPM1 prom inh: 65*; EBV LMP1 NFkB: 26; Shn3 inh set2: 6

Results for CCCn1c(NC(=O)c2cccc(S(=O)(=O)N3CCCC3)c2)nc2ccccc21 ?
PAX8 reporter: 74*; TRPM1 prom inh: 53; EBV LMP1 NFkB: 19; aSyn UTR inh: 53; Shn3 inh set2: 71

How did CNC[C@@H]1Oc2cc(C#CC3CCCCC3)ccc2S(=O)(=O)N([C@@H](C)CO)C[C@@H]1C do in these assays?
PAX8 reporter: 92*

How did CN(C)/C=C(\C#N)C(=O)Nc1ccc(F)cc1 do in these assays?
TRPM1 prom inh: -52; EBV LMP1 NFkB: -12; aSyn UTR inh: -96; Shn3 inh set2: -37

What do the screens show for `O=C(Cn1ncc(Cl)c(Cl)c1=O)NCC1CCCCC1`?
PAX8 reporter: 1; TRPM1 prom inh: 92*; EBV LMP1 NFkB: 86*; Shn3 inh set2: 75

How did Cc1cc(Br)c(OCc2ccc(C(=O)N/N=C/c3ccc[nH]3)cc2)c(Br)c1 do in these assays?
PAX8 reporter: 95*; EBV LMP1 NFkB: -16; Shn3 inh set2: 97*

What do the screens show for `C[C@H]1CN([C@@H](C)CO)C(=O)Cc2cc(NC(=O)CCCN(C)C)ccc2O[C@@H]1CN(C)S(C)(=O)=O`?
PAX8 reporter: 3

How did O=C(NNC(=O)c1ccccc1F)c1ccc(-n2cncn2)c([N+](=O)[O-])c1 do in these assays?
PAX8 reporter: -18; TRPM1 prom inh: 4; EBV LMP1 NFkB: 4; aSyn UTR inh: 13; Shn3 inh set2: 8

Results for O=C(CCCCCCC(=O)Nc1ccccc1)NO ?
PAX8 reporter: 102*; TRPM1 prom inh: 84*; EBV LMP1 NFkB: -399; Shn3 inh set2: -261

Results for COc1ccc(S(=O)(=O)Nc2ccc3c(c2)C(=O)N([C@@H](C)CO)C[C@@H](C)[C@H](CN(C)Cc2ccc(C(=O)O)cc2)OCCCC[C@@H](C)O3)cc1 ?
PAX8 reporter: -9

What do the screens show for `COc1ccc(Cl)cc1C(=O)CSc1nnnn1C1CCCC1`?
TRPM1 prom inh: -6; EBV LMP1 NFkB: 8; Shn3 inh set2: 3

How did CCOc1ccccc1NC(=O)c1nc(S(=O)(=O)Cc2ccccc2)ncc1Cl do in these assays?
PAX8 reporter: 134*; TRPM1 prom inh: 78*; EBV LMP1 NFkB: -30; aSyn UTR inh: 51; Shn3 inh set2: 96*

Results for CCCCCCCc1ccc(-c2ccc(O)cc2)nc1 ?
PAX8 reporter: -115; TRPM1 prom inh: -41; EBV LMP1 NFkB: -38; aSyn UTR inh: -28; Shn3 inh set2: -45

How did Cc1cc(C)cc(N(CCC#N)C(=O)COC(=O)C2=COCCO2)c1 do in these assays?
TRPM1 prom inh: -16; EBV LMP1 NFkB: -5; aSyn UTR inh: 8; Shn3 inh set2: -9

How did CC(=O)c1ccc(NC(=O)c2ccc(CNc3c(N4CCCC4)c(=O)c3=O)cc2)cc1 do in these assays?
PAX8 reporter: 22; TRPM1 prom inh: -6; EBV LMP1 NFkB: 0; aSyn UTR inh: 7; Shn3 inh set2: -5

Results for O=C(CN1CCOCC1)N/N=C/c1c(O)ccc2ccccc12 ?
PAX8 reporter: 26; TRPM1 prom inh: 1; EBV LMP1 NFkB: 13; aSyn UTR inh: 32; Shn3 inh set2: 85

How did Cn1c(CBr)c(C(=O)c2ccc([N+](=O)[O-])cc2)c(=O)n(C)c1=O do in these assays?
PAX8 reporter: 0; TRPM1 prom inh: 21; EBV LMP1 NFkB: 7; aSyn UTR inh: 13; Shn3 inh set2: -9

How did c1ccc(CSc2nnc(Cc3ccccc3)o2)cc1 do in these assays?
PAX8 reporter: -84; TRPM1 prom inh: -71; EBV LMP1 NFkB: -23; aSyn UTR inh: -71; Shn3 inh set2: -26

How did c1ccc2cc(-c3csnn3)ccc2c1 do in these assays?
TRPM1 prom inh: -20; EBV LMP1 NFkB: -7; aSyn UTR inh: -74; Shn3 inh set2: -31

What do the screens show for `CCCC(=O)Nc1ccc(Cl)c(NC(=S)NC(=O)c2cc3ccccc3o2)c1`?
PAX8 reporter: 73*; TRPM1 prom inh: -7; EBV LMP1 NFkB: -8; aSyn UTR inh: -8; Shn3 inh set2: 12

What do the screens show for `CC(C)(C)c1ccc(-c2noc(CCC(N)=O)n2)cc1`?
TRPM1 prom inh: 71*; EBV LMP1 NFkB: 54*; aSyn UTR inh: 91*; Shn3 inh set2: 17

Results for CCOc1ccc(-c2cc(CCCC(=O)NCc3ccc(C)cc3)no2)cc1 ?
PAX8 reporter: -1; TRPM1 prom inh: 20; EBV LMP1 NFkB: -3; aSyn UTR inh: 81*; Shn3 inh set2: 32

What do the screens show for `CC1Cc2ccccc2N1C(=O)CNCCCN(C)C` (stereo not drawn)?
TRPM1 prom inh: 11; EBV LMP1 NFkB: 4; aSyn UTR inh: -7; Shn3 inh set2: 5

How did Cc1cccc(NC(=O)Nc2cnccn2)c1 do in these assays?
PAX8 reporter: -2; TRPM1 prom inh: -14; EBV LMP1 NFkB: -15; aSyn UTR inh: -8; Shn3 inh set2: -10

How did COc1ccc(C(=O)/C=C2\NCCc3cc(OC)c(OC)cc32)cc1OC do in these assays?
PAX8 reporter: 5; TRPM1 prom inh: -5; EBV LMP1 NFkB: 12; aSyn UTR inh: 64*; Shn3 inh set2: 22

How did CC(C)Oc1ccc(C(=O)NC2CCCCC2)cc1 do in these assays?
TRPM1 prom inh: -70; EBV LMP1 NFkB: -2; aSyn UTR inh: -91; Shn3 inh set2: -54

High-throughput results: PubChem BioAssay, Broad Institute
